Test results: PubChem BioAssay (NCATS)
Records with an inconclusive call do not appear. A call without a number means that no potency is given here. Unmarked numbers belong to inactive results. Activity calls are given as the source filed them. Calls come from the whole dose curve; as a rule, active = well fitted curve in the direction sought with a large enough effect; inconclusive = small, poorly fitted or top-dose-only effect, or another doubt; inactive = no such curve, though single readings can be large; an effect the other way counts as inactive or inconclusive.

How the values were obtained:
[1] = qHTS for Inhibitors of the Aldehyde Dehydrogenase Family (ALDH1A2, ALDH1A3, ALDH2, ALDH3A1) (AID 2061307); note: nearly all actives have a fitted effect of over 50% in size; for potency: test system not described further here; potency is the fitted concentration of half-maximal effect
[2] = target: Aldehyde dehydrogenase, mitochondrial (Homo sapiens) (UniProt P05091); test: qHTS for Inhibitors of the Aldehyde Dehydrogenase Family (ALDH2) Primary screen (AID 2061308); note: nearly all actives have a fitted effect of over 55% in size; note: potency is the fitted concentration of half-maximal effect
[3] = target: Retinaldehyde dehydrogenase 3 (Homo sapiens) (UniProt P47895); test: qHTS for Inhibitors of the Aldehyde Dehydrogenase Family (ALDH1A3) Confirmatory screens (AID 2061311); note: nearly all actives have a fitted effect of over 60% in size; note: potency is the fitted concentration of half-maximal effect
[4] = target: Retinal dehydrogenase 2 (Homo sapiens) (UniProt O94788); test: qHTS for Inhibitors of the Aldehyde Dehydrogenase Family (ALDH1A2) Confirmation screens (AID 2061314); note: nearly all actives have a fitted effect of over 65% in size; note: potency is the fitted concentration of half-maximal effect
[5] = target: Retinaldehyde dehydrogenase 3 (Homo sapiens) (UniProt P47895); test: qHTS for Inhibitors of the Aldehyde Dehydrogenase Family (ALDH1A3) Primary screen (AID 2061315)
[6] = target: Aldehyde dehydrogenase 1A1 (Homo sapiens) (UniProt P00352); test: qHTS for Inhibitors of the Aldehyde Dehydrogenase Family (ALDH1A1) Confirmatory screens (AID 2061316); note: nearly all actives have a fitted effect of over 65% in size; note: potency is the fitted concentration of half-maximal effect

Compound	Potency [1]	Potency [2]	Potency [3]	Potency [4]	Potency [5]	Potency [6]
CC(=O)Nc1ccc(-c2c(NC(C)=O)sc3c2CCNC3)cn1	inactive	inactive	inactive	11.3 µM (active)	inactive	17.9 µM (active)
COc1ccc(C2Nc3ccccc3C(=O)N2Cc2ccccc2C)cc1COc1ccc(NC(C)=O)cc1 (configuration not stated)	1.79 µM (active)	inactive	17.9 µM (active)	17.9 µM (active)	inactive	25.2 µM (active)
Cc1cc(C)nc(NC(=S)N2CCN(c3cc4ccccc4cn3)CC2)c1	inactive	inactive	6.34 µM (active)	15.9 µM (active)		5.04 µM (active)
NC(=O)C1CCN(c2ncc(-c3ccc4c(c3)OCO4)s2)CC1	5.04 µM (active)	inactive	17.8 µM (active)	inactive		12.7 µM (active)
O=C1N/C(=C\c2ccco2)C(=O)N1Cc1ccccc1	0.798 µM (active)	inactive	11.3 µM (active)	12.7 µM (active)	inactive	3.57 µM (active)
Cc1[nH]cnc1C[C@H]1CCc2c(C)c3ccccc3n2C1=O	8.96 µM (active)	inactive	3.18 µM (active)	11.3 µM (active)	inactive	
Cc1c(C(=O)OCC2CCCCO2)[nH]c2c1C(=O)CC(c1ccco1)C2 (configuration not stated)	inactive	inactive	14.1 µM (active)	7.12 µM (active)	inactive	1.42 µM (active)
COc1ccc(-n2c(C)c(C(C)=O)c3ccccc32)cc1	0.4 µM (active)	inactive	15.8 µM (active)	inactive	inactive	
O=C(c1ccco1)N1CCN(c2nc(-c3ccc(Br)cc3)cs2)CC1	3.98 µM (active)	inactive	15.8 µM (active)	inactive	inactive	
O=C(CSc1nc2ccccc2n1CCc1ccccc1)c1ccc(O)c(O)c1	12.7 µM (active)	inactive	11.3 µM (active)	inactive	inactive	7.98 µM (active)
O=C(Nc1ccc(N2CCOCC2)nc1)c1cccs1	25.1 µM (active)	inactive	22.5 µM (active)	22.5 µM (active)	inactive	12.7 µM (active)
Cc1occc1-c1ccc2ncnc(NCCc3cnc[nH]3)c2c1	inactive	inactive	3.57 µM (active)	28.3 µM (active)	inactive	
O=C(Nc1cccc2nn(-c3ccc(F)cc3)cc12)c1ccccn1	inactive	inactive	inactive	inactive	inactive	28.3 µM (active)
CC(=O)NC(C)c1cc(F)c2cccnc2c1O (configuration not stated)	2.52 µM (active)	inactive	11.3 µM (active)	10.1 µM (active)	inactive	
COc1ccc(C2Nc3ccccc3C(=O)N2Cc2cccc3ccccc23)cc1COc1ccc(NC(C)=O)cc1 (configuration not stated)	3.55 µM (active)	inactive	12.6 µM (active)	22.5 µM (active)	inactive	4 µM (active)
CC(=O)Nc1ccc(OCc2cccc(C3Nc4ccccc4C(=O)N3Cc3ccco3)c2)cc1 (configuration not stated)	10.1 µM (active)	inactive	12.7 µM (active)	14.2 µM (active)	inactive	5.65 µM (active)
Cc1ccc(-c2cc(C(=O)Nc3ccc(-c4noc(=O)[nH]4)cc3)c3ccccc3n2)cc1C	7.08 µM (active)	inactive	11.2 µM (active)	inactive	inactive	inactive
CNC(=O)C1CCN(c2nc(-c3ccc(Br)cc3)cs2)CC1	12.6 µM (active)	inactive	inactive		inactive	
Cc1ccc(CN(C)c2ccc(N3CCN(C)CC3)cc2)cc1	inactive	10 µM (active)	20.1 µM (active)			2.01 µM (active)
C/C(=C\c1cccc(C(F)(F)F)c1)C1Nc2cccc3cccc(c23)N1	inactive	inactive	11.3 µM (active)		inactive	
c1nc(NCC2CC2)c2cc(-c3ccc4c(c3)OCO4)ccc2n1	inactive	inactive	inactive		inactive	
O=c1[nH]c(CN2CCOCC2)nc2sc3c(c12)CCCC3	inactive	inactive	inactive		inactive	inactive
CN(C)c1ccc(C(=O)NCC(=O)OC(C(=O)Nc2cc(C(F)(F)F)ccc2Cl)c2ccccc2)cc1 (configuration not stated)	inactive	inactive	11.3 µM (active)		inactive	
N#Cc1nc(Nc2ccc3ccccc3c2)nc(NC2CCCC2)n1	inactive	inactive		22.5 µM (active)	inactive	
O=C(Nc1nc(-c2ccccc2)cs1)c1ccncc1NS(=O)(=O)c1ccc(Cl)cc1	25.2 µM (active)	inactive		10.1 µM (active)	inactive	
N#Cc1nc(Nc2ccccc2)nc(NC2CCCCC2)n1	0.708 µM (active)	inactive		inactive	inactive	
